For 27 molecules, Potency and outcome results are on record in PubChem BioAssay (Tox21).

In assay [1] the target is Progesterone receptor (Homo sapiens) (UniProt P06401). Briefly: qHTS assay to identify small molecule agonists of the progesterone receptor (PR) signaling pathway (AID 1346784; calls by dose curve; note: nearly all actives have a fitted effect of over 30% in size). The method, boiled down:
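Agonist mode, quantitative HTS format in a HEK 293T line expressing a UAS-controlled beta-lactamase reporter; 16 hr compound exposure at 37C in 2% charcoal-stripped FBS, then LiveBLAzer B/G FRET fluorescence.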

The target is the same in assay [2]. Briefly: qHTS assay to identify small molecule antagonists of the progesterone receptor (PR) signaling pathway (AID 1346795; active = well fitted inhibition curve with a large enough effect in the signal ratio in the repeat runs, not every such curve was filed as active; the % refers to the signal ratio; note: potency is the fitted concentration of half-maximal effect). The method, boiled down:
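HEK293T PR-UAS-bla reporter cells in charcoal-stripped serum (2%) received compound after a 6 hr settling period, followed by R5020 agonist at 1 nM final; 16 hr incubation preceded the FRET substrate step and fluorescence measurement.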

Assay [3] can be described thus: qHTS assay to identify small molecule agonists of the progesterone receptor (PR) signaling pathway - cell viability counter screen (AID 1346799; calls by dose curve; note: nearly all actives have a fitted effect of over 45% in size; note: potency is the fitted concentration of half-maximal effect). The method, boiled down:
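Counter screen for cytotoxicity: compound-treated PR-UAS-bla HEK293T cells (16 hr, 37C, 5% CO2) were assayed with CellTiter-Glo, luminescence measured after 30 min at room temperature.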

A short description of assay [4]: qHTS assay to identify small molecule antagonists of the TGF-beta/Smad signaling pathway - cell viability counter screen (AID 1346824). Note: nearly all actives have a fitted effect of over 50% in size. The method, boiled down: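 SBE-bla HEK 293T cells, incubated overnight, then compound plus 0.25 ng/mL TGF-beta1 (stock added) for 5 hr at 37 C. Viability was read in the same wells by CellTiter-Glo luminescence after 30 min at room temperature.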

The nature of assay [5]: qHTS assay to identify small molecule agonists of the TGF-beta/Smad signaling pathway - cell viability counter screen (AID 1346829). Note: nearly all actives have a fitted effect of over 45% in size. Note: potency is the fitted concentration of half-maximal effect. The essentials: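 Compound-treated SBE-bla HEK 293T cells (5 hr, 37 C) were assessed for viability with CellTiter-Glo in parallel with the reporter read.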
A short description of assay [6]: qHTS assay to identify small molecule agonists of the TGF-beta/Smad signaling pathway (AID 1346859; active = well fitted activation curve with a large enough effect in the signal ratio in the repeat runs, not every such curve was filed as active; the % refers to the signal ratio; note: series mostly up to about 77 µM). The essentials: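 Smad-responsive beta-lactamase reporter cells (HEK 293T) received compounds from DMSO stocks after overnight attachment, were incubated 5 hr, then treated 2 hr with FRET substrate before dual-emission fluorescence measurement (405 nm excitation).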

In assay [7] the target is Thyrotropin-releasing hormone receptor (Homo sapiens) (UniProt P34981). Briefly: qHTS assay to identify small molecule antagonists of the thyrotropin-releasing hormone receptor (TRHR) signaling pathway (AID 1346877; active = well fitted inhibition curve with a large enough effect in the repeat runs, not every such curve was filed as active; note: potency is the fitted concentration of half-maximal effect). The essentials: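 TRHR-expressing HEK293 cells loaded with calcium dye for 2 h at 37 C; compounds pre-incubated 5 min at room temperature before TRH challenge at 1 nM final. Intracellular calcium fluorescence read kinetically for 3 min; 15 concentrations in triplicate.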

The target is the same in assay [8]. Briefly: qHTS assay to identify small molecule agonists of the thyrotropin-releasing hormone receptor (TRHR) signaling pathway (AID 1346891; calls by dose curve; note: potency is the fitted concentration of half-maximal effect; for activation: series mostly up to about 58 µM). The essentials:
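Agonist-mode calcium mobilisation screen: TRHR-transfected HEK293 cells cultured overnight (18 h), dye-loaded for 2 h at 37 °C, exposed to compounds, and monitored by fluorescence for 3 min.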

The nature of assay [9]: qHTS assay to identify small molecule agonists of the estrogen receptor alpha (ER-alpha) signaling pathway in the presence of an antagonist - cell viability counter screen (AID 1259386).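 Note: cells exposed to compounds for 22 h at 37 °C before the viability read; nearly all actives have a fitted effect of over 30% in size.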 Note: potency is the fitted concentration of half-maximal effect. The essentials:
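Cell viability in VM7Luc4E2 cells (endogenous full-length ER-alpha) measured by CellTiter-Fluor fluorescence in the same wells as the luciferase screen. Cells pre-cultured 5 days in charcoal-stripped serum, then treated 22 h with compounds at 15 concentrations plus 10.0nM ICI-182,780.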

Assay [10] is described as follows: qHTS assay to identify small molecule antagonists of the progesterone receptor (PR) signaling pathway - cell viability counter screen (AID 1346798). Note: nearly all actives have a fitted effect of over 50% in size. Note: potency is the fitted concentration of half-maximal effect. The method, boiled down:
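Same-well multiplex: after 16 hr at 37C with compound and R5020 stimulation, HEK293T cells carrying a UAS-bla reporter received LiveBLAzer substrate (2 hr RT), then CellTiter-Glo (30 min RT) for luminescent viability.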

Values joined by “and” are separate entries in the source; they are usually repeats but may differ in a detail not shown here. Equal entries are not always repeated. A number with no mark means an inactive call. Records with an inconclusive call do not appear. Active and inactive are the calls of the source. Unless noted, calls come from the whole dose curve; as a rule, active = well fitted curve in the direction sought with a large enough effect in the repeat runs; inconclusive = weak or mixed curves; inactive = no such curve, though single readings can be large; an effect the other way counts as inactive or inconclusive.

Chain of Progesterone receptor (Homo sapiens) (P06401 whole entry, looked up): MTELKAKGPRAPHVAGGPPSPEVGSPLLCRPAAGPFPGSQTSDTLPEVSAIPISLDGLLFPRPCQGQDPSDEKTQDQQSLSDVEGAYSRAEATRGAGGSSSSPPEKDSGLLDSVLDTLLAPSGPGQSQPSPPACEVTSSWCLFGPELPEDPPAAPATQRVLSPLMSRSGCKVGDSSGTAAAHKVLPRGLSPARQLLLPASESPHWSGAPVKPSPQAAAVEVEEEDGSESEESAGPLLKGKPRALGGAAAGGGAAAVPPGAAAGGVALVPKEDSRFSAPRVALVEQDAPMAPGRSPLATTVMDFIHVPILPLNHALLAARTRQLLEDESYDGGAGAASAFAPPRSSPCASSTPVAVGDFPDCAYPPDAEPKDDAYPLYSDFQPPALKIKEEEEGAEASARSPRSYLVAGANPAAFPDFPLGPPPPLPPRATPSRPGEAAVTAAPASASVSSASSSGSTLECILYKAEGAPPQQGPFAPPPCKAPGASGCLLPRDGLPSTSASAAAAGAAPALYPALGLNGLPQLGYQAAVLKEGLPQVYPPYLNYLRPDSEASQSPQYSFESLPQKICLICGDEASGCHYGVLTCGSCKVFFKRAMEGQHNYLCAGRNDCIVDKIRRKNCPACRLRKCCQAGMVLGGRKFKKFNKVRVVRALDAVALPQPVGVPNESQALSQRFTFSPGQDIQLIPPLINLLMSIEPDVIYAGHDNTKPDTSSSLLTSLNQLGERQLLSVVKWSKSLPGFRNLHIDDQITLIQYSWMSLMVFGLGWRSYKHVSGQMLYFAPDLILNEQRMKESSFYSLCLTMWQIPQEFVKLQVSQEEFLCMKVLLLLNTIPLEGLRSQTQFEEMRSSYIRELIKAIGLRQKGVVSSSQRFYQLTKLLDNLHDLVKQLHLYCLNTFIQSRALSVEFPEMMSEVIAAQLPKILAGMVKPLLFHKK
Chain of Thyrotropin-releasing hormone receptor (Homo sapiens) (P34981 whole entry, looked up): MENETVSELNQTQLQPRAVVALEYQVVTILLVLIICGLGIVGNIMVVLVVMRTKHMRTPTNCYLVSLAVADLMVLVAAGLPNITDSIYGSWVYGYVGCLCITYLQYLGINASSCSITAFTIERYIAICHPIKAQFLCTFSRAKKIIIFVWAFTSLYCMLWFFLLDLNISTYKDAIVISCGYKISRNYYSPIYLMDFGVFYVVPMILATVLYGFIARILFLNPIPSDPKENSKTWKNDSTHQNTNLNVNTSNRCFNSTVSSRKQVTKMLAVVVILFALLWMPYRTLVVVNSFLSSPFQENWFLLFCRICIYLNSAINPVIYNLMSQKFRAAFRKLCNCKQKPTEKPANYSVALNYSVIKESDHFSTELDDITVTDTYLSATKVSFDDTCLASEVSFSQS

With `NC1CCC(CC2CCC(N)CC2)CC1` (centres undefined), the Potency result in [1], in [2], in assay [4], in assay [5], in assay [7] and in assay [8] was “inactive” throughout. The Potency in assay [3] is 26.8 µM (active). Moreover, the call in assay [6] was inactive.
As to `CCOP(=O)(OCC)Oc1cc(C)nc(C(C)C)n1`, the Potency result in assay [1], in assay [2], in assay [3], in assay [5], in [7] and in [8] was “inactive” each time. For the same molecule, in assay [6], the call was inactive.
Turning to `COP(=S)(OC)Oc1nc(Cl)c(Cl)cc1Cl`, the Potency result in assay [9], in assay [5], in assay [7] and in [8] was “inactive” in each case. Also, the call in assay [6] was inactive.
For the molecule `O=NN(CCO)CCO`, the Potency result in [1], in [2], in [10], in assay [4] and in assay [5] was “inactive” in each case. Besides, the result in assay [6] was inactive.
As for `CC(C)(C)c1ccc(OP(=O)(Oc2ccccc2)Oc2ccccc2)cc1`, the Potency entry in assay [1], in assay [3], in assay [5], in [7] and in assay [8] was “inactive” in each case. The Potency in [2] was 21.8 µM (active). For the same molecule, the molecule was classed as inactive in assay [6].
As to `CCCCCCCc1ccc(O)cc1`, the Potency entry in assay [1], in [10], in assay [4], in [7] and in [8] was “inactive” in each case. The Potency in [2] was 21.7 µM (active).
In the case of `c1cc[n+]2c(c1)-c1cccc[n+]1CC2`, the Potency result in [1], in assay [2], in assay [10], in [3], in [5] and in assay [7] was “inactive” throughout. The Potency result in assay [8] is “inactive”. For the same molecule, the molecule was classed as inactive in assay [6].
Consider `COC(=O)c1cc(Oc2ccc(Cl)cc2Cl)ccc1[N+](=O)[O-]`, for which the Potency entry in [1], in assay [4] and in assay [5] was “inactive” throughout. Further, the Potency in [2] is 15.4 µM (active). The molecule was classed as inactive in [6].
Turning to `CC(=O)[O-].CC(=O)[O-].CC(=O)[O-].[Cr+3]`, the Potency entry in assay [1], in assay [2], in [10], in [3], in assay [4] and in [5] was “inactive” in each case. The molecule was called inactive in assay [6].
For `Fc1ccc(C(OCCN2CCN(CCCc3ccccc3)CC2)c2ccc(F)cc2)cc1`, the figures for the Potency in [9] and in assay [5] were 29.8 µM (active) and 23.9 µM (active), respectively. Further, in assay [6], the molecule was classed as inactive. Besides, the Potency entry in [7] and in assay [8] was “inactive” throughout.
With `CCCCCON=O`, the Potency result in assay [1], in assay [2], in [10], in assay [3], in assay [4] and in [5] was “inactive” each time.
Turning to `N#CSCc1ccccc1`, the Potency result in assay [1], in assay [2], in assay [4], in [5], in [7] and in assay [8] was “inactive” throughout. Also, the call in assay [6] was inactive.
With `O=C(O)[C@H](O)[C@@H](O)C(=O)O`, the Potency result in assay [1], in assay [2], in [10], in [3], in assay [4] and in assay [5] was “inactive” throughout. Besides, the Potency entry in assay [7] and in assay [8] was “inactive” in each case. For the same molecule, the outcome in assay [6] was inactive.
Turning to `O=[N+]([O-])c1cccc2cccc([N+](=O)[O-])c12`, the Potency result in assay [1], in [10], in assay [4], in [5], in assay [7] and in assay [8] was “inactive” throughout. Also, in [2], the Potency was 27.4 µM (active). In addition, the molecule was called inactive in assay [6].
Take `O=C(NC(=O)c1c(F)cccc1F)Nc1ccc(Oc2ccc(C(F)(F)F)cc2Cl)cc1F`: the Potency result in assay [1], in assay [2], in assay [10], in assay [5], in assay [7] and in [8] was “inactive” throughout. The result in assay [6] was inactive.
Turning to `Oc1cc(Cl)c(Cl)c(Cl)c1Cl`, the Potency result in assay [1], in assay [10], in assay [3], in assay [5], in assay [7] and in assay [8] was “inactive” each time. For the same molecule, the Potency in assay [2] is 21.2 µM (active).
Consider `S=C=Nc1ccccc1`, for which the Potency result in assay [1], in assay [2], in [3], in [5], in assay [7] and in [8] was “inactive” each time.
Regarding `CC(C)=CCN1CC[C@@]2(C)c3cc(O)ccc3C[C@@H]1[C@@H]2C`, the Potency entry in assay [1], in assay [2], in assay [10], in [3], in assay [4] and in [5] was “inactive” in each case. The Potency entry in assay [7] and in assay [8] was “inactive” in each case. Besides, the outcome in [6] was inactive.
`NC(=O)C(Cl)Cl`: the Potency entry in [1], in [2], in assay [10], in [3], in [4] and in assay [5] was “inactive” each time. The Potency result in assay [7] and in [8] was “inactive” each time. The call in [6] was inactive.
With `O=S(=O)(NS(=O)(=O)C(F)(F)F)C(F)(F)F`, the Potency result in assay [10], in assay [3], in assay [4] and in [5] was “inactive” in each case. Besides, the molecule was classed as inactive in assay [6].
In the case of `FC(F)C(F)(F)OCC(Cn1cncn1)c1ccc(Cl)cc1Cl` (centres undefined), the Potency entry in assay [1], in assay [5], in [7] and in assay [8] was “inactive” each time. The Potency in assay [2] was 19.2 µM (active). The call in assay [6] was inactive.
For the molecule `CN1CCc2cc(Cl)c(O)cc2[C@H]2c3ccccc3CC[C@@H]21`, the Potency entry in assay [1], in assay [10], in assay [4] and in assay [5] was “inactive” throughout. Also, the result in assay [6] was inactive.
Take `CC(C)c1c(CN(C)C(C)Cc2ccccc2)n(C)n(-c2ccccc2)c1=O` (centres undefined): the Potency result in [1], in assay [5], in assay [7] and in [8] was “inactive” throughout.
`CC1=C2C[C@H]3[C@@H](CC=C4C[C@@H](O)CC[C@@]43C)[C@@H]2CC[C@]12O[C@@H]1C[C@H](C)CN[C@H]1[C@H]2C`: the Potency result in assay [4], in assay [5], in [7] and in assay [8] was “inactive” in each case.
For `O=C1C2(Cl)C3(Cl)C4(Cl)C(Cl)(Cl)C5(Cl)C3(Cl)C1(Cl)C5(Cl)C24Cl` (centres undefined), the Potency in assay [2] was 29.3 µM (active); in [7], 28.9 µM (active); in assay [8] it was 30.4 µM (active) and 37.3 µM (active). In addition, in assay [4], the Potency entry was “inactive”. Further, the molecule was classed as inactive in [6].
In the case of `ClC1=C(Cl)[C@]2(Cl)[C@@H]3[C@H]4C[C@H]([C@@H]5O[C@H]45)[C@@H]3[C@@]1(Cl)C2(Cl)Cl`, the Potency entry in [1], in assay [4], in assay [5], in [7] and in assay [8] was “inactive” in each case. In assay [6], the molecule was classed as inactive.
`CC(C)N(C(=O)CCl)c1ccccc1`: the Potency entry in assay [1], in assay [3], in assay [5], in assay [7] and in [8] was “inactive” each time. The Potency in assay [10] is 61.1 µM (active) and 48.6 µM (active). The call in assay [6] was inactive.
